# This excerpt belongs to a sample that is enriched for hits.
# ERK EGF inh = blocks ERK signaling stimulated by EGF. HEK293-V1b, EGF-stimulated phospho-ERK AlphaScreen. Potency, µM (titrated, usually from 11.5 µM), for inactives: top-dose activity change, negative = inhibition, usual class: inhibitors. 130,000 tested, 0.41% active. AID 1454;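 note: potency is the fitted concentration of half-maximal effect; plate controls were stimulated vehicle wells for no effect and unstimulated vehicle basal for full effect; nearly all actives have a fitted effect of over 55% in size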
#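 Phospho-ERK1/2 measured by AlphaScreen (SureFire) after 5 min 25 nM EGF stimulation of V1b-expressing HEK293 cells preincubated 30 min at 37C with titrated compounds; data scaled to DMSO and EGF controls, Hill-fitted AC50.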
# pERK EGF inh = reduces EGF-stimulated ERK phosphorylation in HEK293 cells; Potency, µM (series often up to 57.5 µM), without a hit: at the top dose activity change, negative = inhibition, usual class: inhibitors; 60 tested, 60% active; shares compounds with ERK EGF inh; HEK293 EGF-stimulated ERK phosphorylation, AlphaScreen; AID 1725
# cRaf kinase inh = blocks human c-Raf kinase activity. shares compounds with ERK EGF inh. c-Raf kinase inhibition, homogeneous biochemical assay. activity change, negative = inhibition, % at 76.9 µM. 70 tested, under 10 active. AID 1728
# MEK1 kinase inh = blocks human MEK1 kinase activity in ERK pathway follow-up | shares compounds with ERK EGF inh | homogeneous MEK kinase activity assay, ERK pathway | Potency, µM (series often up to 76.9 µM), for the others: at the top dose activity change, negative = inhibition, hits mostly inhibitors | 70 tested, under 10 active | AID 1732
# * = called active by the depositor; ? = inconclusive; . = not tested or not shown; [ ] = remark or other dose. Calls come from the whole dose curve; as a rule, active = well fitted curve in the direction sought with a large enough effect; inconclusive = small, poorly fitted or top-dose-only effect, or another doubt; inactive = no such curve, though single readings can be large; an effect the other way counts as inactive or inconclusive.
SMILES,ERK EGF inh,others
COc1ccc(NC(=O)Cn2ncc(Cl)c(Cl)c2=O)cc1S(=O)(=O)N1CCOCC1,-6.8%,
CN1/C(=C/C=C(C#N)C#N)C=Cc2ccccc21,-10.5%[57.5 µM],
CC(/C=C/c1ccccc1)=N\Nc1ccccc1[N+](=O)[O-],7.94µM*,pERK EGF inh=8.91µM*;cRaf kinase inh=-3.0;MEK1 kinase inh=-5.5%
Cc1ccccc1NC(=O)Cc1nc(CCl)cs1,0.3%,
C/C(=N\NC(=O)CSc1nc2ccccc2[nH]1)c1ccncc1,4.9%,
Cc1ccc(Nc2ncnc3sc(C)c(C)c23)cc1C,.,pERK EGF inh=11.2µM*;cRaf kinase inh=?;MEK1 kinase inh=-0.9%
CCOc1ccc(/C(O)=C2/C(=O)C(=O)N(c3ncccn3)C2c2ccccc2)cc1 (stereo not given),.,pERK EGF inh=-5.7%;cRaf kinase inh=4.2;MEK1 kinase inh=0.4%
COc1cccc(C(=O)CN2CCN(S(=O)(=O)c3cccc([N+](=O)[O-])c3)CC2)c1,2.9%,
COc1ccc(-c2nc3c(c(=O)c4ccccc4n3C)c(=O)n2Cc2ccccc2)cc1,-8.2%,
COc1ccc(NC(=O)c2cc3cccc(OC)c3oc2=Nc2ccc(C(=O)O)cc2)cc1OC,-0.6%,
Cc1ccc(OCCC(=O)Nc2ccc(F)c(F)c2)cc1,8.3%,
COc1ccc(-n2nc([N+](=O)[O-])c(=NCCc3ccc(OC)c(OC)c3)n2O)cc1,-0.2%,
Cc1ccc(S(=O)(=O)Nc2cnc3ccccc3c2)cc1,-3.4%,
COc1cccc(-n2cc(CN(C)Cc3nc(Cc4cccc(F)c4)no3)cn2)c1,-8.2%,
Nc1ccc(N=Nc2ccccc2)c(N)n1,3.2%[57.5 µM],
CC1(C)Cc2sc3c(=O)[nH]c(=S)[nH]c3c2CO1,3.6%[57.5 µM],
Cc1ccc(S(=O)(=O)NCC(c2ccccc2)N2CCCCC2)cc1 (stereo not given),-7.0%[57.5 µM],
COc1ccc(Nc2oc(-c3ccc(OC)cc3)nc2C#N)cc1,-2.6%[57.5 µM],
O=C(O)Cc1sc(-c2ccccc2Cl)nc1-c1ccccc1,4.6%,
O=[N+]([O-])c1cccc(Nc2nc(Cl)nc(Cl)n2)c1,-9.6%,
CN(C)c1ccc(C=NC(CO)C(O)c2ccc([N+](=O)[O-])cc2)cc1 (stereo not given),10.7%[57.5 µM],
CCN(CC)CC(=O)Nc1ccc(Oc2ccc(NC(=O)CN(CC)CC)cc2)cc1,-13.5%,
CCOC(=O)/C(C#N)=C(C)/C=C1\Sc2ccccc2N1CC,3.0%,
C/C(=N\NC(=O)c1cc(-c2cccs2)nc2ccccc12)c1ccccn1,13.7%,
CNC(=S)NN(C)c1nc(C)cc(C)n1,0.8%,
O=C(O)Cc1cc(I)c(Oc2cc(I)c(O)c(I)c2)c(I)c1,0.8%,
